In PubChem BioAssay (NCATS):
Records with an inconclusive call do not appear. The source made the active and inactive calls. Unless noted, calls come from the whole dose curve; as a rule, active = well fitted curve in the direction sought with a large enough effect; inconclusive = small, poorly fitted or top-dose-only effect, or another doubt; inactive = no such curve, though single readings can be large; an effect the other way counts as inactive or inconclusive.

What was measured:
[1] = Cell Viability - BJ (AID 421; calls by dose curve;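 note: potency is the fitted concentration of half-maximal effect; cells exposed to compound for 40 hours at 37 °C before readout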); conditions: BJ fibroblast viability, qHTS
Outline: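 Normal human BJ foreskin fibroblasts, 1500/well in complete medium, treated 40 hr at 37 °C. Cellular ATP by CellTiter-Glo luminescence; normalized to DMSO and 100 uM tamoxifen, AC50 from Hill fit.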

[2] = Cell Viability - Jurkat (AID 426;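 active = dose-dependent loss of cell ATP signal giving a full or clear fitted curve, ranked by lower potency value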; note: potency is the fitted concentration of half-maximal effect); conditions: qHTS
Outline: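 qHTS, 1536-well; Jurkat E6-1, 5000 cells/well, complete medium; cpd 40 hr, 37 °C; CellTiter-Glo 20 min RT; luminescence. AC50 by Hill fit.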

[3] = Cell Viability - Hek293 (AID 427;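 active = compounds whose dose-response curve shows a full or clear partial loss of cell viability, called from curve shape rather than a numeric limit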;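 note: potency is the fitted concentration of half-maximal effect; cells exposed to compound for 40 hours at 37 °C before reading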); conditions: qHTS
Outline: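 HEK293 cells in complete medium were exposed to compound for 40 hr at 37 °C, then cellular ATP was read by CellTiter-Glo luminescence. Data were normalized to DMSO (basal) and 100 uM tamoxifen (100% inhibition), and AC50 came from Hill fits.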

[4] = Cell Viability - MRC5 (AID 434; calls by dose curve;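 note: potency is the fitted concentration of half-maximal effect; potency reflects cytotoxicity seen as loss of intracellular ATP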); conditions: MRC5 lung fibroblast viability, qHTS
Outline: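 MRC5 normal human lung fibroblasts, 1500 cells/well, exposed to compound for 40 hr at 37 C. Cellular ATP was read by CellTiter-Glo luminescence; data normalized to DMSO and 100 uM tamoxifen, with AC50 from Hill fits.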

[5] = biological target: Mitogen-activated protein kinase 10 (Mus musculus) (UniProt Q61831); experiment: JNK3 AlphaScreen Assay (AID 530; active = well fitted curve in either direction with a large enough effect, not every such curve was filed as active;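 note: kinase came from lysate of stimulated human HepG2 cells; signal reports phosphorylation of biotinylated GST-cJun 1-79 at Ser73 with 10 µM ATP; % is set by controls: 0 for no effect and ±100 for the full control effect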); conditions: JNK3 lysate, c-Jun phosphorylation; series mostly up to 57.1 µM
Outline: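 Pre-activated (IL-1β/TNFα) JNK3 in HepG2 lysates phosphorylates biotin-GST-cJun(1-79), 10 uM ATP; anti-phospho-cJun(Ser73) AlphaScreen read at room temperature, pH 7.6 Tris buffer. Compounds pre-incubated 15 min as titrations.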

[6] = Cell Viability - N2a (AID 540); conditions: N2a mouse neuroblastoma cell viability; activity change, negative = cytotoxicity: at 92.2 µM (top of the series);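 note: plate controls were DMSO alone for no effect and tamoxifen control for full effect; nearly all actives have a fitted effect of over 45% in size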
Outline: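 Luminescent ATP signal (CellTiter-Glo, 20 min at room temperature) served as the viability read-out after N2a cells were treated with compounds for 40 hours at 37 °C. Concentration-response data were fitted to the Hill equation for AC50.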

[7] = Cell Viability - HUV-EC-C (AID 542); conditions: HUV-EC-C endothelial cell viability, qHTS; series mostly up to 92.2 µM; note: % is set by controls: 0 for no effect and ±100 for the full control effect; nearly all actives have a fitted effect of over 35% in size
Outline: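 qHTS cytotoxicity: HUV-EC-C, 1000 cells/well, 5 hr settle, compound 40 hr 37 °C, CellTiter-Glo, luminescence. AC50 via Hill equation.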

[8] = Cell Viability - H-4-II-E (AID 543); conditions: H-4-II-E rat hepatoma viability; series mostly up to 92.2 µM; note: % is set by controls: 0 for no effect and ±100 for the full control effect; nearly all actives have a fitted effect of over 35% in size
Outline: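 Luminescent ATP signal (CellTiter-Glo) served as the viability read-out, with cytotoxicity seen as a concentration-dependent ATP drop. Cells were treated for 40 hours in complete medium. AC50 values derive from Hill-equation modelling.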

[9] = Cell Viability - SH-SY5Y (AID 544); conditions: SH-SY5Y neuroblastoma cell viability; viability change, negative = cytotoxic: at 92.2 µM (top of the series); note: nearly all actives have a fitted effect of over 55% in size
Outline: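 Luminescent ATP read-out (CellTiter-Glo) measures loss of viable SH-SY5Y neuroblastoma cells after 40 hr compound exposure at 37 °C. AC50 values derive from standard Hill modelling of qHTS concentration-response data.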

[10] = Cell Viability - Renal Proximal Tubule (AID 545); conditions: renal proximal tubule cells viability, primary cells of rat origin; series mostly up to 91.7 µM; note: nearly all actives have a fitted effect of over 40% in size
Outline: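 Cytotoxicity is scored as a concentration-dependent drop in cellular ATP in primary rat renal proximal tubule cells exposed for 40 hr. AC50 derives from Hill modelling.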

[11] = Cell Viability - Mesenchymal (AID 546); conditions: mesenchymal cells viability, qHTS; series mostly up to 91.7 µM;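 note: cells exposed to compound for 40 hours before reading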
Outline: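 Human kidney mesenchymal cells from normal renal glomeruli, 1000 cells/well, rested 5 hr at 37 °C, then treated 40 hr at 37 °C in complete medium. Cellular ATP read by CellTiter-Glo luminescence; AC50 from Hill-equation fits.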

[12] = Cellular Toxicity (caspase-3) HepG2 (AID 654); conditions: HepG2 caspase-3 activation, luminescence; series mostly up to 92.2 µM;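 note: cells exposed to compound for 16 hours before reading; 0% = DMSO alone and 100% = caspase signal from 100 µM tamoxifen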
Outline: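 Cells plated 5 hr at 37 °C, compound added, incubated 16 hr at 37 °C. Caspase-Glo 3/7 reagent followed, 20 min at room temperature, then luminescence read. Activation scored as signal increase; AC50 from Hill fit.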

[13] = Cellular Toxicity (caspase-3) Jurkat (AID 655); conditions: Jurkat caspase-3 activation, luminescence; caspase-3 activation: at 92.2 µM (top of the series), DMSO = 0%, tamoxifen = 100%;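 note: cells exposed to compound for 16 h at 37 °C before reading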
Outline: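 Caspase 3/7 activation is scored as increased luminescence in Jurkat cells cultured with compound for 16 hours in complete medium. AC50 values come from Hill fits of qHTS concentration-response data normalized to DMSO and 100 uM tamoxifen controls.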

[14] = Cellular Toxicity (caspase-3) HUV-EC-C (AID 656); conditions: HUV-EC-C cells, caspase-3 activation (apoptosis), vehicle = 0, 100 µM tamoxifen = 100%; series mostly up to 92.2 µM;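 note: cells exposed to compound for 16 h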
Outline: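 Read-out: luminescence proportional to caspase 3/7 activity, measured 20 min after adding Caspase-Glo 3/7 reagent. Cells (HUV-EC-C) had received compound for 16 hr at 37°C. Increases relative to DMSO and 100 uM tamoxifen gave concentration-response AC50 values.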

[15] = Cellular Toxicity (caspase-3) SHSY5Y (AID 657); conditions: SH-SY5Y caspase-3 activation, DMSO zero, 10 µM staurosporine = 100%; series mostly up to 91.7 µM;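 note: cells exposed to compound for 16 hours at 37 °C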
Outline: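 Cells plated and incubated 5 h at 37 °C, dosed over a concentration range, incubated 16 h, then given Caspase-Glo 3/7 reagent for 1 h at room temperature before luminescence reading. Staurosporine (10 uM) defined full stimulation.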

[16] = Cellular Toxicity (caspase-3) BJ (AID 658); conditions: BJ fibroblasts, luminescence, normalized: DMSO 0%, staurosporine 100%; series mostly up to 91.7 µM
Outline: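 BJ human foreskin fibroblasts, 1000 cells/well, treated 16 hours at 37 °C in complete medium; caspase 3/7 activity by Caspase-Glo luminescence after 1 hr at room temperature. Normalized to DMSO and 10 uM staurosporine; AC50 from Hill fits.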

[17] = Cellular Toxicity (caspase-3) MRC-5 (AID 659); conditions: MRC-5 cells, luminescence, normalized: DMSO 0%, 10 µM staurosporine 100%; series mostly up to 91.7 µM;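 note: cells exposed to compound for 16 h at 37 °C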
Outline: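 MRC-5 human normal lung fibroblasts, 1500 cells/well, treated 16 h at 37 °C in complete medium. Caspase 3/7 measured by Caspase-Glo luminescence after 1 h at room temperature. Normalized to DMSO and 10 uM staurosporine; AC50 from Hill fit.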

[18] = Cell Viability - SK-N-SH (AID 435; calls by dose curve;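 note: potency is the fitted concentration of half-maximal effect; compound exposure lasted 40 h at 37 °C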); conditions: SK-N-SH neuroblastoma cell viability qHTS
Outline: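 Cells seeded at 1500 per well and incubated 5 hr at 37 °C. Compound added, then 40 hr at 37 °C. CellTiter-Glo added, 20 min at room temperature, luminescence read.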

[19] = Cell Viability - NIH 3T3 (AID 541); conditions: NIH 3T3 cell viability, qHTS; activity change, negative = cytotoxicity: at 92.2 µM (top of the series);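 note: plate controls were DMSO alone for no effect and tamoxifen positive control for full effect; nearly all actives have a fitted effect of over 25% in size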
Outline: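 Luminescent ATP signal (CellTiter-Glo) served as the viability read-out after NIH 3T3 cells were exposed to compounds over a concentration range for 40 hr at 37 °C. Hill-equation modelling of concentration-response data gave AC50.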

[20] = Cell Viability - HepG2 (AID 433; calls by dose curve;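 note: potency is the fitted concentration of half-maximal effect; potency for ATP loss meaning cytotoxicity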); conditions: qHTS
Outline: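 Cytotoxicity is scored as loss of intracellular ATP in HepG2 cells exposed to compounds for 40 h. Concentration-response curves, normalized to DMSO and 100 uM tamoxifen, give AC50 values.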

CO[Si](CCCNCCC[Si](OC)(OC)OC)(OC)OC
inactive: Potency [1] > 92 µM | Potency [2] > 92 µM | Potency [3] > 92 µM | Potency [4] > 92 µM | outcome [5] | activity change, negative = cytotoxicity [6] -27% | Potency [7] | Potency [8] | Potency [9] | Potency [10] | Potency [11] | Potency [12] | caspase-3 activation [13] 2.91% | outcome [14] | outcome [15] | outcome [16] | outcome [17]

OC(CCl)CCl
inactive: Potency [1] > 92 µM | Potency [2] > 92 µM | Potency [3] > 92 µM | Potency [4] > 92 µM | Potency [18] > 92 µM | outcome [5] | activity change, negative = cytotoxicity [6] -4.88% | Potency [19] | Potency [7] | Potency [8] | Potency [9] | Potency [11] | Potency [12] | caspase-3 activation [13] 0.028% | outcome [14] | outcome [16] | outcome [17]

Nc1ccccc1S(=O)(=O)O
inactive: Potency [1] > 92 µM | Potency [2] > 92 µM | Potency [3] > 92 µM | Potency [4] > 92 µM | Potency [18] > 92 µM | outcome [5] | activity change, negative = cytotoxicity [6] 4.97% | Potency [19] | Potency [7] | Potency [8] | Potency [9] | Potency [10] | Potency [11] | Potency [12] | caspase-3 activation [13] 1.01% | outcome [14] | outcome [15] | outcome [16] | outcome [17]

Nc1nc(CC(=O)O)cs1
inactive: Potency [1] > 92 µM | Potency [2] > 92 µM | Potency [3] > 92 µM | Potency [20] > 92 µM | Potency [18] > 92 µM | outcome [5] | Potency [19] | Potency [7] | Potency [8] | Potency [9] | Potency [11] | Potency [12] | caspase-3 activation [13] 0.779% | outcome [14] | outcome [15] | outcome [16] | outcome [17]

CSc1ccc(C=O)cc1
inactive: Potency [1] > 92 µM | Potency [2] > 92 µM | Potency [3] > 92 µM | Potency [4] > 92 µM | outcome [5] | activity change, negative = cytotoxicity [6] 0.565% | Potency [19] | Potency [8] | Potency [9] | Potency [10] | Potency [11] | Potency [12] | caspase-3 activation [13] 1.05% | outcome [14] | outcome [15] | outcome [16] | outcome [17]

Cc1ccc(C)o1
inactive: Potency [1] > 92 µM | Potency [2] > 92 µM | Potency [3] > 92 µM | Potency [20] > 92 µM | Potency [18] > 92 µM | outcome [5] | Potency [19] | Potency [7] | Potency [8] | Potency [9] | Potency [12] | caspase-3 activation [13] 1.7% | outcome [14] | outcome [15] | outcome [16] | outcome [17]
